Sampled rows, rich in hits. Any-hit rate of the full collection: about 3.5%.
ANO1 activ: TMEM16A chloride channel activators or potentiators, primary screen, cell-based, HTS; Anoctamin-1 (Mus musculus), Q8BHY3; HEK293 TMEM16A/YFP-H148Q/I152L, iodide quench fluorescence; stronger effect = lower value; B-score at 10 µM; 340,000 tested, 0.3% active; AID 623877, 2012;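 active = fluorescence-ratio B-score plate-corrected deviation score at least 3 library SD below zero, with starting fluorescence score within 5 deviations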;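 also: channel opened by trigger with iodide after compound preincubation; score built on the fluorescence ratio of max minus min over baseline; more negative score means more quench and so TMEM16A activation or potentiation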
Kir21 inh: inhibitors of mouse Kir2.1 inward-rectifier potassium channel; HEK293-Kir2.1, FluxOR thallium flux fluorescence; stronger effect = lower value; B-score at 10 µM; 310,000 tested, 0.85% active; AID 1672, 2009;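 active = fluorescence ratio B-score at or below minus 3 SD of library scores, with starting-brightness B-score within 2 SD, cut at about -4.2 in these data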;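 also: channel flux triggered by added potassium and thallium sulfate stimulus; B-score of peak minus minimum fluorescence over baseline after thallium stimulus; more negative B-score means stronger Kir2.1 block with less thallium influx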
TMEM16A inh: TMEM16A chloride channel inhibitors, primary screen, cell-based, HTS. Anoctamin-1 (Mus musculus), Q8BHY3. HEK293 TMEM16A/YFP iodide influx fluorescence, ionomycin. normalized B-score (activity score, 25-100; higher = stronger inhibition) at 10 µM. 310,000 tested, 1.2% active. AID 588511, 2011;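 active = ratio plate-corrected score three or more library SD toward inhibition, starting fluorescence score within five deviations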;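 also: score derived from kinetic fluorescence span divided by baseline fluorescence per well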
KCNK9 block: KCNK9 potassium channel inhibitors, primary screen, HEK293 cells, thallium flux; FluxOR thallium flux fluorescence; stronger effect = lower value; B-score at 10 µM; 310,000 tested, 1.2% active; Potassium channel subfamily K member 9 (Homo sapiens), Q9NPC2;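 active = ratio B-score over 3 SD below the library mean, with starting fluorescence within 5 SD of its mean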;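 also: negative B-score means less thallium flux so channel inhibition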
Target sequence (Q9NPC2 whole entry, looked up): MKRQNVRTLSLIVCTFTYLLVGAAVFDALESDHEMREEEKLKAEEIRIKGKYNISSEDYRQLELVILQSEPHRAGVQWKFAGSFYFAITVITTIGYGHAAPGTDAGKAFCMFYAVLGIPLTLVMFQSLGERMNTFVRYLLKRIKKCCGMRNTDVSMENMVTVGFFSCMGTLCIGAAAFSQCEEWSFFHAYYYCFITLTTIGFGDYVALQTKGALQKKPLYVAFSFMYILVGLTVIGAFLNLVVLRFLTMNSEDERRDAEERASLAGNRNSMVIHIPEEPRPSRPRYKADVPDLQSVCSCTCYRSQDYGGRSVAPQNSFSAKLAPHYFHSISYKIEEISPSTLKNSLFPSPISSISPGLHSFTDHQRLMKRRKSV
KCNK3 block: human KCNK3 channel inhibitors, primary screen, CHO cells, FluxOR thallium flux, B-score. 340,000 tested, 0.84% active. AID 602410, 2012. Potassium channel subfamily K member 3 (Homo sapiens), O14649. FluxOR fluorescence; stronger effect = lower value. B-score at 10 µM;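 active = B-score under library mean minus 4 SD, starting fluorescence ratio at most library mean plus 5 SD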;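 also: more negative B-score means stronger inhibition of thallium flux through KCNK3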
* hit, by the source's call; i = inactive; · = no result given.

SMILES	ANO1 activ	Kir21 inh	TMEM16A inh	KCNK9 block	KCNK3 block
COc1cc(CNCc2cccs2)ccc1OCc1cccs1	i	-5*	i	i	i
C=CCNC(=O)c1c(CS(=O)(=O)c2ccccc2)noc1C(=O)NCc1ccccc1	i	·	i	·	i
Cc1ccc(S(=O)(=O)N(C)C)cc1-n1c(SCC(=O)Nc2ccc(F)cc2Cl)nc2ccccc2c1=O	i	-2.6	i	-8*	i
COc1cccc(OCCSc2nc(N)cc(N)n2)c1	i	-0.45	25*	i	i
CN(C)CCCN(C(=O)CCc1ccccc1)c1nc2ccc(F)cc2s1	i	-4.9*	i	i	i
Cc1cc(C)c(C#N)c(SCc2ccc(C(=O)O)cc2)n1	i	2.4	i	i	i
C/C(=N\N=C(N)N)c1ccc(Cl)cc1Cl	i	-7.2*	i	i	i
CCC(CC)c1nc(C#N)c(NC(C)c2ccccc2)o1 (configuration not stated)	i	-6.1*	i	i	i
O=C(Cc1cccc2ccccc12)N/N=C/c1ccc(Sc2cccc3cccnc23)o1	·	0.01	i	-9.8*	·
CC(C)C(C)(C#N)NC(=O)CSc1nnc(-c2ccncc2)n1Cc1ccccc1 (configuration not stated)	i	0.38	25*	i	i
CC(=O)CSc1nnc(-c2ccc3c(c2)OCO3)o1	-16*	1.7	i	i	i
Cc1cc(C)c(-c2csc(NC(=O)C3=NN(c4ccccc4)C(=O)CC3)n2)c(C)c1	i	-0.24	i	i	i
C[n+]1c(-c2ccccc2)cc2c(=Cc3ccccc3)c3ccccc3n21	-10*	·	·	·	i
Cc1c(CNCC(C)c2ccccc2)c(C(=O)O)c(C)n1Cc1ccccc1 (configuration not stated)	i	0.93	i	i	i
CCn1c(SCc2ccc(Cl)cc2)nnc1-c1ccccc1	i	-5.3*	i	i	i
C/C=C(/C)C(=O)O[C@@H]1c2c(ccc3ccc(=O)oc23)O[C@@H]1C(C)(C)OC(=O)/C(C)=C\C	i	0.54	i	-7.1*	i
O=C(OCc1ccccc1)N(CCCCN(CCCNCc1ccccc1)C(=O)OCc1ccccc1)CCCNCc1ccccc1	-5.4*	·	·	·	i
COc1cc(CNCc2ccccn2)ccc1OCc1c(Cl)cccc1Cl	i	-8.8*	i	i	i
CCCNC(=O)OC[C@H]1O[C@H](CCO/N=C(\C)CCN2CCc3nc(-c4ccccc4)c(-c4ccccc4)cc3C2)C=C[C@@H]1Oc1ccc(OC)cc1	·	0.65	i	i	·
COc1ccc(S(=O)(=O)n2nc(OC(=O)c3ccccc3Br)cc2N)cc1	i	0.96	i	i	-9.1*
Cc1cccc(-n2c(SCC(=O)N3CCCC3)nc3n[nH]c(C)c3c2=N)c1	i	-0.65	i	i	i
COCCOC(=O)c1c(C)oc2ccc(O)c(CN3CCC(C)CC3)c12	i	-1.6	i	i	i
CC(C)(C)c1ccc(C(=O)c2c[nH]c(C(=O)NCc3cccs3)c2)cc1	-8.1*	-1.2	i	i	i
CC(C)Cn1c(N)c(C(=O)COC(=O)c2ccc(Cl)cc2)c(=O)n(C)c1=O	i	1.6	i	i	i
CCn1c(=O)n(CC(=O)Nc2cc(OC)c(OC)c(OC)c2)c(=O)c2ccccc21	i	-0.52	i	i	i
SMILES	ANO1 activ	Kir21 inh	TMEM16A inh	KCNK9 block	KCNK3 block
CN(CC(=O)Nc1ccccc1C(F)(F)F)C(=O)c1ccccc1Sc1ccccc1C#N	i	·	·	·	-9.2*
O=C(CCS(=O)(=O)c1ccccc1)N1CCN(c2ccc(F)cc2)CC1	i	0	i	i	i
CC(C)(C)c1ccc(OCCNCc2ccccc2)cc1	i	-2.9	i	i	i
O=C(N/N=C\c1cn(-c2ccccc2)nc1-c1ccccc1)c1ccc(Br)o1	i	1.9	i	-7.1*	i
CCOC(=O)N/N=C/c1c(C)nn(-c2cccc(C(F)(F)F)c2)c1Cl	i	1	i	i	i
CNC(=S)N(CCc1c(C)[nH]c2ccc(Cl)cc12)Cc1cccs1	·	-2.6	i	i	·
CC(=O)Oc1ccccc1C(=O)OCCN=C1NS(=O)(=O)c2ccccc21	i	-1.4	i	i	i
S=C(Nc1ccccc1)N1CCCCCCC1	-4.6*	1.7	i	i	i
O=C(NNC(=S)Nc1cccc2ccccc12)c1cccc(Br)c1	i	1.8	25*	i	i
COc1cc(/C=N/N=C(N)N)ccc1OCc1ccccc1Cl	i	-16*	100*	i	i
COc1ccc(-c2ccc(OC)c([C@H]3[C@@H]4C=CCC[C@@]4(C)C(=O)N3Cc3ccccc3)c2)cc1OC	i	0.44	i	i	i
Cc1ccc(NC(=O)CSc2ccc3c(c2)OCCO3)nc1	i	-1.2	i	i	i
Cc1nc2ccccc2c2ncccc12	i	0.91	i	i	i
O=C(OCC(=O)N(C1CCCCC1)C1CCCCC1)c1ccc(O)cc1	i	-1.8	i	i	i
Cc1ccc(NC(=S)N(Cc2ccc(Cl)cc2)Cc2ccc(C(=O)O)cc2)cc1Cl	i	0.74	25*	i	i
CCCCc1sc(-c2c(C#N)c(N)nc3c2CCCCC3)cc1[N+](=O)[O-]	i	1.3	i	-6.7*	i
Cc1cc(NC(=O)COC(=O)C(Nc2ccc(C(F)(F)F)cc2Cl)C(C)C)no1 (configuration not stated)	i	-0.34	100*	i	i
CC(C)CN(CC(C)C)C(=O)Cc1coc2ccc3ccccc3c12	i	-5.8*	25*	i	i
CCc1ccc(Nc2n[n+](-c3ccccc3)c(-c3c(Cl)cccc3Cl)s2)cc1	-8.1*	-1.3	100*	i	i
O=c1[nH]c(SCc2nc3c(cnn3-c3ccccc3)c(=O)[nH]2)nc2ccccc12	i	·	·	·	i
Cc1c(C(=O)N2CCc3ccccc3C2)oc2ccc(S(=O)(=O)N3CCCCCC3)cc12	i	0.45	i	-6.8*	i
O=C(NNC(=O)c1ccc2ccccc2c1)c1cccc(Br)c1	i	·	·	·	i
CC(=O)NCCCC(=O)NN1C(=S)N(Cc2ccccc2)C(=O)C1CC(=O)Nc1cccc(C)c1 (configuration not stated)	i	-1.8	i	i	i
